Source: PubChem
Only some compounds are listed: those with a hit (about 3.8% of all), similar ones and a draw of the others.
Nrf2 ARE act: activators of Nrf2 (ARE) signaling. AREc32 ARE-luciferase reporter (MCF7-derived line), luminescence, 24 h. Potency, µM (series often up to 46.1 µM), inactives show at the highest dose activation, usual class: activators. actives 0.31% (n = 410,000). AID 624171; further: % of control where 0% means no effect; nearly all actives have a fitted effect of over 65% in size
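ARE-driven firefly luciferase activity in AREc32 cells measured after a 24 hr compound exposure at 37 deg C, using Steady-Glo reagent and a 30 min room-temperature hold.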
ELG1 DNA repair: inhibitors of ELG1-dependent DNA repair in HEK293T cells; HEK293T ELG1-luciferase reporter, luminescence, 16 h; DNA damage induced by 5-fluorouridine; Potency, µM (top dose mostly 46.1 µM), inactives show at the top dose activity change, negative = inhibition, actives largely listed as inhibitors; actives 2.3% (n = 330,000); AID 504467; further: on the % scale 0 is the no-effect control and ±100 the full control effect; nearly all actives have a fitted effect of over 55% in size
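DMSO vehicle served as the neutral condition. Each well held 2,000 cells given 5-fluorouridine plus compound; after 16 hr at 37 °C/5% CO2, ONE-Glo was added and luciferase measured 30 min later.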
IDH1 R132H inh: human IDH1 R132H inhibition. O75874. actives 0.093% (n = 390,000). Potency, µM (titrated, usually from 76.6 µM), inactives show top-dose activity change, negative = inhibition, hits mostly inhibitors. IDH1-R132H enzyme, NADPH consumption, diaphorase/resazurin fluorescence; further: on the % scale 0 is the no-effect control and ±100 the full control effect; nearly all actives have a fitted effect of over 65% in size
Target sequence (O75874 whole entry R132H, stated change not applied): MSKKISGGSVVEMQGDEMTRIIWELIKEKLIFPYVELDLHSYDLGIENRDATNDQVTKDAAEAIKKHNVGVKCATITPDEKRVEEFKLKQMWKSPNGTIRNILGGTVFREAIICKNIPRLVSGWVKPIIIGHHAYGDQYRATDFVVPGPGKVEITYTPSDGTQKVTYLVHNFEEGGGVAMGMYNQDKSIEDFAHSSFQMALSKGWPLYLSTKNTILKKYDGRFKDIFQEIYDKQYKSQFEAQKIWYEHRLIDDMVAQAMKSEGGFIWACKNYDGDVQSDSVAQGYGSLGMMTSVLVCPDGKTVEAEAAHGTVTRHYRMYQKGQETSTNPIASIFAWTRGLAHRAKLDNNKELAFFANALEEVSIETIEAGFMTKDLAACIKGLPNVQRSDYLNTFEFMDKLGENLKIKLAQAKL
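IDH1-R132H (0.5 ug/mL dispensed) in pH 7.5 Tris buffer was preincubated 30 min with compound, then given a substrate mix of 0.016 mM NADPH and 2 mM alpha-KG for 80 min at room temperature; remaining NADPH was read by diaphorase/resazurin fluorescence.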
Nrf2 block: Nrf2 pathway inhibition. A549 ARE-Fluc reporter, luciferase luminescence, 18-24 h. AID 504444. actives 2.1% (n = 360,000). Potency, µM (highest dose often 46 µM), for the others: at the top dose activity change, negative = inhibition, hits mostly inhibitors; further: on the % scale 0 is the no-effect control and ±100 the full control effect; nearly all actives have a fitted effect of over 60% in size
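In this cell-based qHTS, ARE-driven firefly luciferase in A549 cells reports Nrf2 activity; the luminescent signal after BugLite lysis is the measured value, with a prior CellTiter-Fluor read for cell health.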
A549 tox: kills or reduces viability of A549 cells in Nrf2 counter-screen | Potency, µM (series often up to 46 µM), without a hit: at the highest dose activity change, negative = cytotoxicity, hits mostly inhibitors | AID 504648 | actives 0.16% (n = 390,000) | A549 ARE-Fluc cells, CellTiter-Fluor viability, 18-24 h; further: on the % scale 0 is the no-effect control and ±100 the full control effect
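A549 ARE_Fluc cells in 5% FBS OPTI-MEM were exposed to compounds in concentration-response for 18-24 h at 37 deg C. Viability was read by CellTiter-Fluor fluorescence (Ex 405/Em 525) after 30 min, before the luciferase read.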
An asterisk follows results filed as active; ? = inconclusive; . = no result shown; [ ] = dose if it differs, or a comment. The call rests on the fitted dose curve; in most records, active means well fitted curve in the direction sought with a large enough effect; inconclusive means small, poorly fitted or top-dose-only effect, or another doubt; inactive means no such curve, though single readings can be large; an effect the other way counts as inactive or inconclusive. Potency means the concentration at half of the fitted maximal effect.

SMILES	Nrf2 ARE act	ELG1 DNA repair	IDH1 R132H inh	Nrf2 block	A549 tox
O=C(c1ccc(Cl)c(NC2=NC3CS(=O)(=O)CC3S2)c1)N1CCN(c2ccc(F)cc2)CC1 (stereo not given)	0.3%	9.4%	-5.4%	-10.6%	0.5%
Cc1nn2c(C(F)(F)F)cc(-c3ccc(Cl)cc3)nc2c1C(=O)N1CCOCC1	-0.4%	16.4µM*	0.9%	.	-11.3%
C=CCn1c(SCC(C)=O)nnc1-c1cc(-c2ccccc2)sc1N	3.6%	25.9µM*	0.6%	-24.4%	5.2%
Nc1c2c(nc3ccccc13)CCCC2	0.4%	?	-4.7%	-9.0%	-13.2%
CCOC(=O)c1ccc(NC(=O)CCc2c(C)nc3cc(-c4ccc(OC)cc4OC)nn3c2C)cc1	0.5%	.	-0.8%	4.5%	-2.9%
Cn1nc(-c2ccc(OCC(=O)Nc3cccc(C(F)(F)F)c3)cc2)c2ccccc2c1=O	0.2%	.	-10.1%	25.9µM*	?
CNC(=O)C1CCC(Cn2c(=O)c3sccc3n(Cc3ccccc3)c2=O)CC1 (stereo not given)	-0.9%	.	-5.9%	?	8.6%
CN1c2ccccc2C(C)(C)C12C=Nc1c(cc(N3CCOCC3)c3ccccc13)O2 (stereo not given)	15.2%	-3.7%	16.7%	-23.0%	16.2%
CCOc1ccc(-c2noc(CCC(=O)O)n2)cc1	-2.9%	?	-7.0%	3.26µM*	5.0%
COc1ccc(C)cc1NC(=O)c1cc(S(=O)(=O)N2CCCCC2)ccc1N1CCOCC1	-0.9%	14.6µM*	-2.9%	?	1.0%
CCSC1=NS(=O)(=O)c2ccccc21	.	.	.	-7.0%	-4.4%
COC(=O)c1cc(NC(=O)Cc2coc3cc(OC)ccc23)cc(C(=O)OC)c1	2.5%	16.4µM*	7.6%	?	-2.2%
Cc1ccc(NC(=O)CSc2nc(-c3ccco3)cc(C(F)(F)F)n2)cc1	-0.1%	.	15.0%	6.8%	-3.7%
CCN(Cc1nc2cc(Cl)ccc2c(=O)[nH]1)C(=O)c1cccc(NC(=O)c2cccs2)c1	10.1%	16.4µM*	2.6%	?	-8.5%
N#Cc1c(Oc2ccc3ccccc3c2)sc(C(=O)c2ccccc2)c1N	0.3%	11.6µM*	0.5%	0.4%	-5.1%
O=C(Nc1ccc(Cc2ccncc2)cc1)c1ccc(Cl)c([N+](=O)[O-])c1	17.8%	?	-0.2%	.	-2.3%
CC(=O)N1CCN(C(=O)CN2C(=O)NC(C)(c3ccc4ccccc4c3)C2=O)CC1 (stereo not given)	-0.1%	4.2%	3.9%	-10.4%	6.3%
COc1cc(OC)cc(-c2noc(-c3csc([C@@H]4O[C@H](CO)[C@H](O)[C@H](O)[C@H]4O)n3)n2)c1	3.0%[9.22 µM]	.	.	.	.
O=c1[nH]c(=S)[nH]c2c1C(c1ccc(Cl)cc1)OC(CCc1ccccc1)C2 (stereo not given)	-1.0%	.	.	.	.
CC(=O)c1cccc(NC(=O)CSc2nnc3ccc(-c4ccc(Cl)cc4)nn23)c1	0.2%	.	15.4%	.	9.9%
Cn1c(-c2nonc2N)nc2ccccc21	0.3%	-1.6%	6.5%	1.7%	0.0%
CCCCNc1nc2c(c(=O)n(C)c(=O)n2C)n1CCC	-0.4%	-5.4%	3.7%	-5.1%	0.2%
Cc1ccc(Nc2nc(N)c([N+](=O)[O-])c(N3CCOCC3)n2)cc1C	6.7%	13µM*	2.8%	-4.8%	6.1%
COCC(=O)Oc1c(Sc2ccc(C)cc2)c(C)nn1C(C)(C)C	7.8%	.	?	-5.0%[9.27 µM]	-7.6%
Cc1cccc(N2CCN(C(=O)C3CCN(S(=O)(=O)c4cccs4)CC3)CC2)c1C	-1.1%	.	2.2%	-18.9%	-4.4%
SMILES	Nrf2 ARE act	ELG1 DNA repair	IDH1 R132H inh	Nrf2 block	A549 tox
CCn1c(=O)n(CC)c2cc(S(=O)(=O)N3CCc4ccccc43)ccc21	3.8%	16.4µM*	27.1%	?	6.3%
Cc1ccc(-n2c(SCC(=O)N/N=C/c3c(C)nn(-c4ccccc4)c3C)nc3ccccc3c2=O)cc1	0.6%	23.1µM*	-3.0%	?	8.2µM*
Cc1noc(C)c1CSCC(=O)N1CCN(c2ccc(F)cc2)CC1	0.3%	11.2µM*	3.8%	?	12.4%
CCOC(=O)C1C(=O)NC(C(=O)OCC)(C(=O)OCC)C1C(C)CC (stereo not given)	0.0%	.	-2.3%	-19.2%	0.6%
NC(=O)c1ccc(NC(=O)COC(=O)c2c3c(nc4ccccc24)/C(=C\c2cccs2)CCC3)cc1	-1.4%	7.31µM*	5.3%	-4.2%	45.5%
Cn1c(/C(C#N)=C/c2ccccc2Br)nc2ccccc21	8.91µM*	.	.	?	?
CCCCN(CCCC)CCNC(=O)Cn1nc(CC)n2c(cc3sccc32)c1=O	0.0%	.	0.0%	3.7%	5.2%
CCN(C[C@H]1N[C@@](Cc2ccccc2)(C(=O)OC)[C@H]2C(=O)N(C)C(=O)[C@@H]12)S(=O)(=O)c1ccc(C(F)(F)F)cc1	-0.4%	23.1µM*	-2.4%	-24.2%	-8.7%
O=C(Nc1sc2c(c1C(=O)NCC1CCCO1)CCCC2)c1cccs1 (stereo not given)	4.5%	?	2.1%	20.6µM*	-14.4%
COc1cc([N+](=O)[O-])ccc1NC(=O)N1CCC2(CC1)Nc1ccccc1-n1cccc12	-0.4%	.	-6.0%	.	-5.1%
COc1ccc(Nc2nc(C#N)nc(NC3CCCC3)n2)cc1	.	.	.	?	-2.8%
Cc1cc(-c2ccc(C)c(S(=O)(=O)N3CCC(C)CC3)c2)on1	-0.8%	.	-0.9%	?	12.7%
Cc1cccc(NC(=O)C(c2ccccc2)N2Cc3ccccc3C2=O)c1C (stereo not given)	-0.7%	.	-15.1%	6.3%	-4.0%
C=C(C)Cc1c(C)c(C#N)c2[nH]c3ccccc3n2c1=O	3.4%	20.6µM*	-9.7%	28.3%	10.2%
COc1cccc(-c2cc3nc(-c4ccccc4)cc(N4CCCC(O)C4)n3n2)c1 (stereo not given)	-1.2%	16.4µM*	5.0%	?	-4.3%
Cc1cc(C)cc(-n2ncc3c2CCCC3NC(=O)C2(C(N)=O)CC2)c1 (stereo not given)	2.8%	-16.0%	0.8%	?	-1.4%
Cc1cc(C)c(S(=O)(=O)N2CCCC(C(=O)NCc3ccncc3)C2)c(C)c1 (stereo not given)	0.0%	-26.2%	6.1%	-7.2%	4.0%
CC(=O)Oc1ccc(N(C(C)=O)S(=O)(=O)c2cccs2)c2ccccc12	-1.8%	14.6µM*	13.2%	5.4%	-11.9%
CC(=O)Nc1nc(-c2ccc([N+](=O)[O-])cc2)cs1	0.5%	3.5%	-3.3%	-7.8%	-6.3%
CC(=O)N1CCN(c2csc3ccc(Cl)cc3c2=O)CC1	3.5%	.	6.4%	.	-0.7%
COc1cccc(N2CCN(C(=O)C3CCCN(S(=O)(=O)c4ccc(Br)s4)C3)CC2)c1 (stereo not given)	5.0%	.	0.0%	16.4µM*	-4.9%
